Source: PubChem (National Center for Advancing Translational Sciences (NCATS))
An excerpt weighted towards active compounds, which were near 1.3% of everything screened.
GALK inhibitor = galactokinase (human) inhibition; Purified GALK, Kinase-Glo residual ATP luminescence; Potency, µM (titrated, usually from 57.5 µM), without a hit: top-dose activity change, negative = inhibition, most hits filed as inhibitors; 270,000 compounds, 0.007% hits; also: potency is read from the fitted curve at half-maximal effect; % is scaled to controls: 0 for no effect and ±100 for the full control effect
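Luminescence from leftover ATP (Ultra-Glo luciferase/luciferin) served as read-out after a 1 h room-temperature reaction of 5 nM GALK with 35 uM ATP and 100 uM galactose.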
TrxR1 inh = rat TrxR1 inhibition; Potency, µM (doses to about 114 µM), for inactives: top-dose activity change, negative = inhibition, most hits filed as inhibitors; recombinant rTrxR1, NADPH fluorescence consumption, selenite substrate; O89049; 390,000 compounds, 1% hits; also: potency is read from the fitted curve at half-maximal effect; % is scaled to controls: 0 for no effect and ±100 for the full control effect; nearly all actives have a fitted effect of over 65% in size
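Rat TrxR1 (90 nM in the dispensed reagent) was pre-reduced with 400 uM NADPH for 5 min at room temperature, then incubated with compound for 15 min. After 400 uM selenite was added, NADPH fluorescence (Ex 340/Em 450 nm) was followed for 8 min.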
PKM2 act = PKM2 (human) enzyme activation; purified PKM2, Kinase-Glo ATP luminescence, activation; response scale: 0% is enzyme alone, no compound; P14618; Potency, µM (doses to about 57.5 µM), for the others: top-dose activation, actives largely listed as activators; 260,000 compounds, 0.34% hits; also: potency is read from the fitted curve at half-maximal effect; % is scaled to controls: 0 for no effect and ±100 for the full control effect; nearly all actives have a fitted effect of over 55% in size
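Purified hPK-M2 (>95%) run at intermediate activity with 0.1 mM ADP and 0.5 mM PEP in 50 mM imidazole pH 7.2, KCl, MgCl2; 1 h room temperature. ATP formed read by Kinase-Glo luminescence; normalized to uninhibited and no-enzyme controls.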
TrxR1 substrate = substrates of rat thioredoxin reductase 1; purified TrxR1 substrate turnover, NADPH consumption readout; Potency, µM (series often up to 114 µM), inactives show top-dose activity change, negative = substrate turnover; 390,000 compounds, 0.01% hits; also: potency is read from the fitted curve at half-maximal effect; % is scaled to controls: 0 for no effect and ±100 for the full control effect; nearly all actives have a fitted effect of over 50% in size
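Rat TrxR1, dispensed at 90 nM, was prereduced with 400 uM NADPH (final) for 5 min at ~22 deg C, then incubated with compound 15 min before 400 uM selenite. A first-read NADPH fluorescence drop versus no-compound background flagged substrates.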
Anesthetic bind = candidate novel general anesthetic via apoferritin binding; apoferritin/1-aminoanthracene competitive binding, fluorescence; 350,000 compounds, 0.074% hits; P02791; Potency, µM (doses to about 77.5 µM), without a hit: at the top dose activity change, negative = displacement, hits mostly inhibitors; also: potency is read from the fitted curve at half-maximal effect; % is scaled to controls: 0 for no effect and ±100 for the full control effect; nearly all actives have a fitted effect of over 20% in size
Target sequence (P02791 2-175 limits assumed): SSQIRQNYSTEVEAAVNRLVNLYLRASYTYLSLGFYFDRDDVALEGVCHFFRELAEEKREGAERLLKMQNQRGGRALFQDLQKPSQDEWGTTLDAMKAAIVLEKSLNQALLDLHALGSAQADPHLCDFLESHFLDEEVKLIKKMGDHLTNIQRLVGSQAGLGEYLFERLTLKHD
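Apoferritin-based anesthetic binding model; compound displacement of fluorescent 1-AMA measured as endpoint fluorescence after 10 minutes at room temperature, scaled to free-ligand and complex controls.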
mIDH1 inhibitor = blocks human mutant IDH1 R132H enzyme; O75874; IDH1-R132H enzyme, NADPH consumption, diaphorase/resazurin fluorescence; Potency, µM (series often up to 76.6 µM), without a hit: top-dose activity change, negative = inhibition, usual class: inhibitors; 390,000 compounds, 0.093% hits; AID 602179; also: potency is read from the fitted curve at half-maximal effect; % is scaled to controls: 0 for no effect and ±100 for the full control effect; nearly all actives have a fitted effect of over 65% in size
Target sequence (O75874 whole entry R132H, stated change not applied): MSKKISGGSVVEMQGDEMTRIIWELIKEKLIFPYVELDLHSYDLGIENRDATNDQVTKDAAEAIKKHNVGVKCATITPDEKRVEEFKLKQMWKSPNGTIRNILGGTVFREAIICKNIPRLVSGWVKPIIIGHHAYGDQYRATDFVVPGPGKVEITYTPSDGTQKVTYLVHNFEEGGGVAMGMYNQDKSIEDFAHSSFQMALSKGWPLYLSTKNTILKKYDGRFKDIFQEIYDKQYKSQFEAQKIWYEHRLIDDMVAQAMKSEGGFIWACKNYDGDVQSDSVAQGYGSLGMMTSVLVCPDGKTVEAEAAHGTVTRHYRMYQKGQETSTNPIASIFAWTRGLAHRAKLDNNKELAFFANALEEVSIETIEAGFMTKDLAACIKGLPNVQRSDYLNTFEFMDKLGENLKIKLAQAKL
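IDH1-R132H (0.5 ug/mL dispensed) in pH 7.5 Tris buffer was preincubated 30 min with compound, then given a substrate mix of 0.016 mM NADPH and 2 mM alpha-KG for 80 min at room temperature; remaining NADPH was read by diaphorase/resazurin fluorescence.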
HeLa tox = reduces HeLa cell viability in PKM2 activator counter-screen. shares compounds with PKM2 act. HeLa viability, CellTiter-Glo ATP luminescence, 24 h. activity change, negative = cytotoxicity, % at 57.5 µM. 230 tested, under 10 active. AID 1898; also: % of control where 0% means no effect
The depositor's hits bear a star; ? = inconclusive; nt = not tested or not shown; ! = a repeat was not active; [ ] = another dose, or the depositor's remark. Calls follow the shape of the dose curve; as a rule, active = well fitted curve in the direction sought with a large enough effect; inconclusive = small, poorly fitted or top-dose-only effect, or another doubt; inactive = no such curve, though single readings can be large; an effect the other way counts as inactive or inconclusive.

SMILES | GALK inhibitor | TrxR1 inh | PKM2 act | TrxR1 substrate | Anesthetic bind | mIDH1 inhibitor | others
CCOC(=O)CCCc1cc[c]([Sb](=[O])([OH])[OH])cc1 | nt | 1.12µM* | nt | -6.2% | nt | nt
CC(=O)Nc1ccc(C=C2C(=O)NC(=O)NC2=O)cc1 | nt | -49.5%[57.1 µM] | nt | 11.8%[57.1 µM] | nt | 0.1%
CC(C)CCNC(=O)CNC(=O)[C@@H](C)NC(=O)[C@@H](N)Cc1ccc(O)cc1 | nt | nt | nt | nt | -2.7% | nt
O=[N+]([O-])/C=C/c1ccc2c(c1)OCO2 | nt | 10µM* | nt | 12.5%[57.1 µM] | nt | nt
O=[N+]([O-])c1ccc(Cl)c([N+](=O)[O-])c1 | nt | 2.82µM* | nt | 1.3% | nt | -7.7%
CCOC(=O)c1cc(-c2ccccc2)n(CCCC(=O)Nc2ccc(C)c(C)c2)c1C | nt | 28.2%[57.1 µM] | nt | 2.6%[57.1 µM] | 42.6% | 2.4%
COc1cc(C=C2C(=O)NC(=O)NC2=O)ccc1OS(=O)(=O)c1ccccc1[N+](=O)[O-] | -3.5% | 6.31µM* | nt | 4.7% | -11.9% | 3.6%
Cc1cc2ccccc2n1-c1ccc(C(=O)N2CCC(C(=O)NCc3ccc(Cl)cc3)CC2)s1 | nt | 15.6%[57.1 µM] | nt | 0.5%[57.1 µM] | ? | 8.4%
CN(C)c1ccc(/C=C2/C(=O)NC(=O)N(CCc3ccc(F)cc3)C2=O)cc1 | -3.8% | ? | 10.0% | -7.3% | -0.8% | -3.4%
Cc1ccc(C=C2C(Cl)=C(Cl)C(Cl)=C2Cl)cc1 | 1.6% | 3.16µM* | 0.2% | 1.3% | -7.4% | 0.0%
C=CCN1CCc2cccc3c2C1Cc1ccc(O)c(O)c1-3 (stereo unspecified) | nt | ? | nt | nt | -16.5% | nt
O=[N+]([O-])c1ccc(O)c([N+](=O)[O-])c1 | nt | -13.9% | nt | -12.0% | -18.5% | 0.0%
CC(=O)C(O)C(c1ccccc1)c1c(O)c2ccccc2oc1=O (stereo unspecified) | nt | nt | nt | nt | -12.6% | nt
C=C1CC[C@H](O)C/C1=C/C=C1\CCC[C@]2(C)[C@H]1CC[C@H]2[C@@H](C)CCCC(C)C | nt | nt | nt | nt | -1.6%[29.3 µM] | nt
Cc1c(C=C2C(=O)NC(=O)NC2=O)c(=O)n(-c2ccccc2)n1C | 15.2% | -1.8%[57.1 µM] | 0.0% | 5.4%[57.1 µM] | -3.2% | -5.0%
NC(Cc1ccc(N(CCCl)CCCl)cc1)C(=O)O (stereo unspecified) | nt | 39.8µM* | nt | 3.4%[57.1 µM] | nt | nt
CCn1nc(-c2ccccc2)nc2c(=O)n(C)c(=O)nc1-2 | 0.891µM* | -28.9%[57.1 µM] | 2.7% | ? | -1.4% | 13.0%
Cc1nn(Cc2ccccc2)c(C)c1C=C1C(=O)NC(=S)NC1=O | -0.6% | 8.91µM* | 2.2% | -3.7% | -8.2% | -5.8%
CN(C)c1ccc(C=C2C(=O)NC(=O)NC2=O)cc1 | nt | -7.9%[2.29 µM] | nt | 2.1%[57.1 µM] | nt | -1.8%
COc1cc(C=C2C(=O)NC(=O)NC2=O)cc(OC)c1OC | 1.7% | ? | -4.8% | 4.0%[0.0914 µM] | 8.6% | -3.9%
Cc1ccc(N2C(=O)NC(=O)/C(=C\C=C\c3ccco3)C2=O)cc1C | 1.1% | 50.1µM* | ? | -1.8% | -21.7% | -5.2%
CC[C@H](C)[C@H](NC(=O)[C@@H](N)Cc1ccc(O)cc1)C(=O)NCC(=O)N[C@@H](CO)C(=O)N[C@@H](CCCN=C(N)N)C(N)=O | nt | nt | nt | nt | 8.4% | nt
CC(=O)OC[C@H](N)C(=O)c1ccccc1 | nt | nt | nt | nt | -1.4% | nt
CC1(C)[C@H](C(=O)O[C@H](C#N)c2cccc(Oc3ccccc3)c2)[C@@H]1C=C(Br)Br | nt | nt | nt | nt | 11.2% | nt
CCN1CCN(c2ccc([N+](=O)[O-])cc2C=C2C(=O)NC(=O)NC2=O)CC1 | -4.2% | ? | 10.9% | -10.3% | -20.8% | 0.0%
SMILES | GALK inhibitor | TrxR1 inh | PKM2 act | TrxR1 substrate | Anesthetic bind | mIDH1 inhibitor | others
CCOc1ccc(C=C2C(=O)NC(=S)NC2=O)cc1OCC | nt | 8.91µM* | nt | 7.7%[57.1 µM] | nt | -3.0%
Cc1cc(N2CCCCC2)ccc1C=C1C(=O)N(C)C(=S)N(C)C1=O | -1.3% | 11.2µM* | 21.3% | -1.0% | ? | 0.5%
O=C1NC(=O)C(=Cc2c(Cl)cccc2Cl)C(=O)N1 | nt | 12.6µM* | nt | -3.3% | nt | 2.7%
O=C1NC(=O)C(=Cc2ccc(OCCOc3ccc([N+](=O)[O-])cc3)cc2)C(=O)N1 | 8.7% | 35.5µM* | 24.4% | -4.7% | -23.7% | -1.4%
O=c1c2ccccc2nc(-c2ccccc2)n1-n1cccc1 | 1.9% | 11.2% | -2.8% | -1.8% | -15.9% | 1.4%
CCOC(=O)C1(CCc2ccccc2)CCN(Cc2cccc3cnccc23)CC1 | -1.9% | 15.3%[57.1 µM] | -6.0% | -7.5% | -11.7% | 0.8%
CCCN1CCc2cccc3c2[C@H]1Cc1ccc(O)c(O)c1-3 | nt | 23.8µM* | nt | ? | nt | -0.3%
O=C1NC(=O)C2(CCCc3ccc(N(CCCl)CCCl)cc32)N1 (stereo unspecified) | nt | 20µM* | nt | 2.8% | nt | -2.1%
CCOC(=O)N1CCCN(/[N+]([O-])=N/Oc2ccc([N+](=O)[O-])cc2[N+](=O)[O-])CC1 | nt | 15.8µM* | nt | -11.4% | -22.7% | nt
Nc1c(C(=O)NCC2CCCO2)c2nc3ccccc3nc2n1Cc1ccco1 (stereo unspecified) | 4.2% | -12.3% | 17.8µM* | 163.4% | 252.2% | 0.1% | HeLa tox=-16.8
O=C1NC(=O)N(Cc2ccco2)C(=O)/C1=C/C=C/c1ccco1 | -1.6% | 35.5µM* | -11.0% | -3.9% | -1.8% | -7.1%
CC(=O)NC(Cc1ccc(N(CCCl)CCCl)cc1)C(=O)NC(C(=O)O)C(C)C (stereo unspecified) | 0.6% | ? | 2.7% | 5.2%[57.1 µM] | -0.3% | -6.0%
CCN(CC)c1ccc(C=C2C(=O)NC(=S)NC2=O)cc1 | -0.2% | 4.47µM* | 22.8% | -5.3% | -18.7% | -7.0%
CCOC(=O)C1(CCc2ccccc2)CCN(Cc2cccc3c2OCO3)CC1 | 6.4% | 39.4% | 31.6µM* | 2.0% | -11.2% | -7.1%
CCOc1cc(C=C2C(=O)NC(=O)NC2=O)ccc1OS(=O)(=O)c1ccccc1 | -0.5% | ? | 29.8% | 2.8%[57.1 µM] | ? | 5.9%
